From PubChem
This is a sample that favours compounds with a hit; in the whole collection about 1.8% have one here.
DENV2 CPE = DENV2-induced cell death inhibition | DENV2-infected cells, cytopathic effect rescue, plate reader | CPE inhibition, % at 9.99 µM | 350,000 tested, 1.7% active | AID 651640; in the data active = CPE inhibition above about 20%, passing the limit was not always enough; inconclusive = no clear call, values can overlap the other calls; tested in BHK-21 cells
AF4-AF9 inh = blocks AF4 peptide binding to human AF9; P42568; AlphaScreen, biotin-AF4 peptide binding to FLAG-AF9; inhibition, % at 10 µM; 350,000 tested, 0.47% active; AID 651704;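 active = every replicate reaching a set inhibition limit, whatever the replicate mean, cut at about 25% in these data; inconclusive = mean inhibition reaches that limit but some replicates miss it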
Target sequence (P42568 whole entry, looked up): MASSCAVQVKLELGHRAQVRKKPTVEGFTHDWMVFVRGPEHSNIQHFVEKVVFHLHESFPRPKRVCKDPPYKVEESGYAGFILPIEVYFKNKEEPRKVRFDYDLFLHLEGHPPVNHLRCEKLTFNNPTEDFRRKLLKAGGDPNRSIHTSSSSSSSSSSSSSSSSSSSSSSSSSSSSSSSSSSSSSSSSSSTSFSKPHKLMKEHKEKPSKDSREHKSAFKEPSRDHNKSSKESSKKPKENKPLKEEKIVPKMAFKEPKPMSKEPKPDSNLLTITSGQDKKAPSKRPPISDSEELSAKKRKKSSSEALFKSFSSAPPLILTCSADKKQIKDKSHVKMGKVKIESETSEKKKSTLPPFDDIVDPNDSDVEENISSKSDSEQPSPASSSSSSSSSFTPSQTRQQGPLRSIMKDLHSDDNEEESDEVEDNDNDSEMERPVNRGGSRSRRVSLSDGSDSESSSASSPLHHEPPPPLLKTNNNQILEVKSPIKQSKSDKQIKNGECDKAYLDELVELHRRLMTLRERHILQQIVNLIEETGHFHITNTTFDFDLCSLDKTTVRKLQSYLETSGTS
ERAP1 inh = inhibitors of human ERAP1 aminopeptidase; AID 652197; inhibition, % at 10.7 µM; Q9NZ08; 340,000 tested, 0.15% active; recombinant ERAP1, Leu-AMC fluorescence, 60 min;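 active = mean replicate inhibition of at least 30%, or all replicates individually reaching that 30% level; inactive = mean below 30% and not every replicate reaching it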
PDI inh = inhibitors of human protein disulfide isomerase; AID 588391; 350,000 tested, 0.052% active; P07237; PDI insulin aggregation turbidity, A650, 90 min; inhibition, % at 10 µM;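 active = mean inhibition across replicates of 30% or more, whatever share of single replicates reach that level; inconclusive = mean inhibition below 30% while every single replicate reaches 30%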
ERp5 block = inhibitors of human ERp5; 350,000 tested, 0.05% active; inhibition, % at 9.99 µM; Q15084; ERp5 insulin aggregation, absorbance 650 nm, 90 min;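 active = mean replicate inhibition above about 25%, with every replicate also reaching it, limit read from the data, passing the limit was not always enough; inconclusive = only one of those two criteria met; inactive = neither criterion met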
Each line names hits and unclear results; the compound was inactive in the other large screens; ! = not active in a repeat.

CCOc1cc(OCC)cc(C(=O)N2CCC[C@@H]2C(=O)N2CCC[C@@H]2C(=O)NCc2ccccc2Cl)c1	DENV2 CPE 81 (no result: ERAP1 inh, PDI inh)
COc1ccc2c3c(n(C)c2c1)[C@H](CO)N(S(C)(=O)=O)CC31CCN(Cc2nccs2)CC1	DENV2 CPE 24.2 (no result: PDI inh)
O=C(Nc1ccc2c(c1)OCO2)N[C@@H]1CC[C@H](CCNC(=O)C2CCC2)O[C@@H]1CO	DENV2 CPE 32 (no result: PDI inh)
C[C@@H]1CN([C@H](C)CO)C(=O)Cc2cc(NC(=O)Nc3ccccc3)ccc2O[C@H]1CN(C)C(=O)Nc1ccccc1	none (no result: PDI inh)
CC(=O)N(C)C[C@@H]1Oc2cc(-c3ccccc3F)ccc2S(=O)(=O)N([C@H](C)CO)C[C@@H]1C	none (no result: PDI inh)
CN(c1ccccc1)c1ncnc2c1ncn2C	DENV2 CPE 88.7
C[C@H](CO)N1C[C@H](C)[C@H](CN(C)C(=O)NC2CCCCC2)Oc2ccc(NC(=O)C3CCCCC3)cc2CC1=O	none (no result: PDI inh)
O=C(Cc1cccc(NC(=O)C2CCCN(C(=O)C3CC3)C2)c1)Nc1ccc(C(=O)N2CCOCC2)cc1 (configuration not stated)	none
CC(=Nc1ccccc1)C1=C(O)CCCC1=O	DENV2 CPE inconclusive, ERAP1 inh 36.2
COc1ccccc1NC(=O)N[C@H]1C=C[C@H](CC(=O)N[C@H](C)c2ccccc2)O[C@@H]1CO	none (no result: PDI inh)
CCS(=O)(=O)NCC[C@@H]1CC[C@@H](NC(=O)Nc2cc(Cl)cc(Cl)c2)[C@H](CO)O1	none (no result: PDI inh)
CC1(NC(=O)c2cc(Cl)nc3ccccc23)CCS(=O)(=O)C1 (configuration not stated)	DENV2 CPE 54
COc1ccc(NC(=O)C2CCN(S(=O)(=O)c3cccc4cccnc34)CC2)cc1OC	none (no result: ERAP1 inh)
NC(=O)[C@@H]1CCCN1C(=O)[C@H](CCc1ccccc1)NC(=O)[C@H]1O[C@@H](n2cnc3c(N)ncnc32)[C@H](O)[C@@H]1O	DENV2 CPE 40 (no result: AF4-AF9 inh, PDI inh)
C[C@@H]1CN([C@H](C)CO)C(=O)Cc2cc(NC(=O)CCCCCC(=O)Nc3ccccc3N)ccc2O[C@H]1CN(C)Cc1ccc(Oc2ccccc2)cc1	none (no result: PDI inh)
Cc1nc(/N=C\c2ccc(N(C)C)cc2)sc1C	DENV2 CPE 33 (no result: AF4-AF9 inh)
CC(C)(C(=O)N1CCC1(C)C(=O)Nc1ccccc1Br)c1ccccc1 (configuration not stated)	DENV2 CPE 25
COc1ccc2c3c(n(C)c2c1)[C@H](CO)N(C(=O)Cc1ccccn1)CC31CCN(Cc2ccccn2)CC1	none (no result: PDI inh)
COc1ccc(NC(=O)Nc2ccc3c(c2)CC(=O)N([C@H](C)CO)C[C@H](C)[C@@H](CN(C)S(C)(=O)=O)O3)cc1	none (no result: PDI inh)
COc1ccc(S(=O)(=O)N(C)C[C@@H]2Oc3ccc(NS(C)(=O)=O)cc3CC(=O)N([C@@H](C)CO)C[C@@H]2C)cc1	none (no result: PDI inh)
O=C(NCC[C@H]1CC[C@H](NC(=O)C2CCCC2)[C@H](CO)O1)c1ccc(F)cc1	none (no result: PDI inh)
CCN(CC)c1ccc(NC(=O)CN(C)Cc2cccs2)cc1	AF4-AF9 inh 27
Cc1noc(C)c1NC(=O)N(C)C[C@H]1Oc2ccc(NS(=O)(=O)c3cn(C)cn3)cc2CC(=O)N([C@H](C)CO)C[C@@H]1C	DENV2 CPE 48 (no result: PDI inh)
O=C1[C@@H](Oc2ccccc2)[C@@H](c2ccccc2)N1c1cccnc1	none
O=C(C[C@H]1C[C@@H]2c3cc(NC(=O)CC4CC4)ccc3O[C@@H]2[C@@H](CO)O1)NCc1ccc(-c2ccccc2)cc1	ERp5 block 63 (no result: PDI inh)
COCCN(C[C@@H]1[C@@H](c2ccccc2)[C@@H](CO)N1C(C)=O)C(=O)c1ccncc1	none (no result: PDI inh)
O=C(CC1CC1)N1CC2(C1)[C@H](c1ccccc1)[C@@H](CO)N2Cc1ccc(F)cc1	none (no result: PDI inh)
CCCN(C)C[C@H]1OCCCC[C@@H](C)Oc2ccc(NS(=O)(=O)c3ccc(OC)cc3)cc2C(=O)N([C@H](C)CO)C[C@@H]1C	DENV2 CPE 55 (no result: PDI inh)
